Source: PubChem (Broad Institute)
Only a selection was taken, and hits are over-represented in it overall.
STK33 inh – STK33 kinase inhibitors, primary screen, biochemical, luminescence, ADP-Glo, MBP substrate; Serine/threonine-protein kinase 33 (Homo sapiens), Q9BYT3; inhibition, % at 12.5 µM; AID 2322, 2010; 27,000 tested, 0.44% active; in the data active = inhibition above about 20%
Target sequence (Q9BYT3 whole entry, looked up): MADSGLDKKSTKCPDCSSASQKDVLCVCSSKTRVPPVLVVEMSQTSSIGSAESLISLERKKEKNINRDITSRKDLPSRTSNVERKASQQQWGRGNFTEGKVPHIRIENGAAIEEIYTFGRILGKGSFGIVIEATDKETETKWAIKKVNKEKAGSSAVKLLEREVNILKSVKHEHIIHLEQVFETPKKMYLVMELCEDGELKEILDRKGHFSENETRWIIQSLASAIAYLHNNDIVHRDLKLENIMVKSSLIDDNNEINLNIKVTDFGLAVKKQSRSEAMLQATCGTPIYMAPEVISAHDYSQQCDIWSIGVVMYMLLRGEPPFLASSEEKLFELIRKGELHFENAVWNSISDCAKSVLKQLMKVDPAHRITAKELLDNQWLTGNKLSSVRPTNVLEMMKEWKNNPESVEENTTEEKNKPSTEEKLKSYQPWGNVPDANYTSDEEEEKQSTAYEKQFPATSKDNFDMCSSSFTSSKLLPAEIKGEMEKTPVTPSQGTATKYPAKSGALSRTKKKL
PD-1 reverse act – activators reversing PD-1 mediated T-cell inhibition, primary screen, luminescence, primary human CD4 T cells, PD-L1 beads | CellTiter-Glo 96 h | activation, % (test concentration not listed) | 29,000 tested, under 10 active | AID 2316, 2010; call rule not given here;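 also: 0% = median vehicle wells and 100% = positive control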
NOMO-1 viab – NOMO-1 AML cell viability reduction, primary screen, STK33 inhibitor project, CellTiter-Glo luminescence; NOMO-1 AML viability, 72 h; inhibition, % (concentration not given with the values); 37,000 tested, 7.5% active; in the data active = inhibition above about 80%
* = called active by the depositor; . = no result given.

SMILES | STK33 inh | PD-1 reverse act | NOMO-1 viab
Cc1cc(N(CC(=O)Nc2cccc([N+](=O)[O-])c2)S(C)(=O)=O)ccc1Br | -4 | 3 | 14
CS(=O)(=O)N(CC(=O)Nc1ccccc1C(=O)O)c1cccc(Cl)c1 | 3 | -1 | 4
O=C(NC(=S)NC12CC3CC(CC(C3)C1)C2)c1ccccc1 | . | -2 | 26
C[C@@H]1CN([C@@H](C)CO)C(=O)c2cccc(NC(=O)Nc3ccc(F)cc3)c2O[C@H]1CN(C)Cc1ccc(C(=O)Nc2ccccc2N)cc1 | . | -6 | 125*
CC(=O)Nc1ccc(-c2nnc(SCC(=O)Nc3ccc(Cl)cc3Cl)n2C)cc1 | 11 | -1 | 16
Cc1ccn2cc(-c3cccc(NS(=O)(=O)c4cccc([N+](=O)[O-])c4)c3)nc2c1 | 2 | 2 | 38
Cc1ccccc1NC(=O)CCCC(=O)O | -1 | 2 | -13
C[C@@H]1CCCCO[C@@H](CN(C)Cc2ccc(C(F)(F)F)cc2)[C@@H](C)CN([C@H](C)CO)C(=O)c2cc(NC(=O)C3CCCCC3)ccc2O1 | 1 | -6 | 108*
C[C@H](CO)N1C[C@H](C)[C@H](CN(C)Cc2ccc(Cl)c(Cl)c2)Oc2ccc(NS(C)(=O)=O)cc2C1=O | -2 | 2 | 17
O=C(CSc1nnc(-c2cccs2)n1-c1ccccc1)c1ccc(Br)cc1 | 4 | 1 | 14
Cc1csc2sc(C(=O)c3ccc(Cl)cc3)c(C)c12 | 0 | 4 | 50
C[C@H]1CN([C@@H](C)CO)C(=O)c2cccc(N(C)C)c2O[C@H]1CN(C)Cc1ccc(C(F)(F)F)cc1 | . | 0 | 27
O=C1C=CC(=O)c2c(O)c(Cl)c(Cl)c(O)c21 | 22* | -41 | 98*
C=CC(C)(O)CC/C=C(\C)C(=O)OC1C2OC2(C)C2C(OC3OC(COC4OC(CO)C(O)C(O)C4O)C(O)C(O)C3O)OC=CC12O (stereo not given) | 5 | . | .
CCN(CC)CC(O)Cn1c(C)c(-c2ccccc2)c2cc([N+](=O)[O-])ccc21 (stereo not given) | 5 | . | 94*
COc1ccc(NC(=O)C(C(=O)Nc2ccc(OC)cc2)C23CC4CC(CC(C4)C2)C3)cc1 | . | 0 | 48
CC(=O)OCC(=O)[C@@]1(O)CCC2C3CC[C@@H]4C[C@H](OC(C)=O)CC[C@]4(C)C3C(=O)C[C@@]21C (stereo not given in full) | 4 | . | -23
C[C@H](CO)N1C[C@H](C)[C@H](CN(C)S(=O)(=O)c2ccc(F)cc2)Oc2c(NC(=O)c3nc4ccccc4s3)cccc2C1=O | . | -7 | 108*
C[C@H]1CN([C@@H](C)CO)C(=O)c2cc(NS(=O)(=O)c3ccc(Cl)cc3)ccc2O[C@@H]1CN(C)Cc1ccc(C(=O)Nc2ccccc2N)cc1 | . | 0 | 55
COc1ccc(CN(C)C[C@@H]2Oc3ccc(NS(=O)(=O)c4ccc(Cl)cc4)cc3CC(=O)N([C@H](C)CO)C[C@H]2C)cc1 | 0 | . | 18
C[C@H]1CN([C@@H](C)CO)C(=O)Cc2cc(NC(=O)Cc3ccccc3)ccc2O[C@H]1CN(C)Cc1ccc(-c2ccccc2)cc1 | 1 | -2 | 99*
COc1ccc(-n2c(SCC(=O)c3cccc([N+](=O)[O-])c3)nnc2-c2ccc(Cl)cc2)cc1 | 0 | . | 8
O=C(NCc1nc2ccccc2n1Cc1ccccc1)c1ccccc1 | -1 | -1 | 15
C[C@H](CO)N1C[C@H](C)[C@H](CN(C)Cc2ccc(Oc3ccccc3)cc2)Oc2c(NS(=O)(=O)c3ccc(F)cc3)cccc2C1=O | . | -4 | 84*
CCCC(=O)N(Cc1cc2cccc(C)c2[nH]c1=O)c1ccc(C)cc1 | -3 | -4 | 13
COC(=O)CC(O)(CCCC(C)(C)O)C(=O)O[C@@H]1C(OC)=C[C@]23CCCN2CCc2cc4c(cc2[C@@H]13)OCO4 (stereo not given in full) | 4 | -15 | 99*
C[C@H]1CN([C@@H](C)CO)C(=O)c2cc(NC(=O)Nc3ccc(C(F)(F)F)cc3)ccc2O[C@@H]1CN(C)Cc1ccc2c(c1)OCO2 | 2 | -5 | 101*
C[C@H]1CN([C@@H](C)CO)C(=O)Cc2cc(NS(=O)(=O)c3ccc(F)cc3)ccc2O[C@H]1CN(C)Cc1ccc(-c2ccccc2)cc1 | 8 | 2 | 108*
